Measurements published in the supplement of paper PMC6658780.
Where a name gives a salt, the structure may show the parent alone. ± gives the standard deviation of the averaged measurements.

These compounds were tested on Escherichia coli ATCC BAA-2469 (assay: percent growth inhibition of drug + antibiotic vs DMSO control; higher = more growth inhibition). Conditions: antibiotic (0.125x MIC): ciprofloxacin; 7 µM.
Protocol: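 Prestwick drugs tested at 20 uM and 7 uM with an antibiotic at 0.125x MIC (16 mg/L when MIC >128 mg/L) against E. coli ATCC BAA-2469 (NDM-1) in CAMHB, 384-well plates, duplicate runs. Percent growth inhibition was computed from OD600 (24 h minus 0 h) relative to DMSO wells. Drug + DMSO-only wells are also given. […]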
`Nc1nc(O)c2ncn(CCC(CO)CO)c2n1` [Penciclovir] gave a percent growth inhibition of 7.81 ± 16%. With `C#C[C@]1(OC(C)=O)CC[C@H]2[C@@H]3CCC4=C[C@@H](OC(C)=O)CC[C@@H]4[C@H]3CC[C@@]21C` [Ethynodiol diacetate] the percent growth inhibition was 5.09 ± 12%. With `O=C1NCCN1c1ncc([N+](=O)[O-])s1` [Niridazole] the percent growth inhibition was 45 ± 5.1%. In the case of `Nc1ncn(C2OC(CO)C(O)C2O)c(=O)n1` (stereo not given) [Azacytidine-5], the percent growth inhibition is reported as 99.1 ± 2.6%. `CO[C@H]1/C=C/O[C@@]2(C)Oc3c(C)c(O)c4c(O)c(c(/C=N/N5CCN(C)CC5)c(O)c4c3C2=O)NC(=O)/C(C)=C\C=C\[C@H](C)[C@H](O)[C@@H](C)[C@@H](O)[C@@H](C)[C@H](OC(C)=O)[C@@H]1C` [Rifampicin] showed a percent growth inhibition of 13.5 ± 3.6%. `CS(=O)(=O)c1ccc([C@@H](O)[C@@H](CF)NC(=O)C(Cl)Cl)cc1` [Florfenicol] showed a percent growth inhibition of 35.4 ± 4.7%.

Same assay, conditions: antibiotic (0.125x MIC): ciprofloxacin; 20 µM
`Nc1nc(O)c2ncn(CCC(CO)CO)c2n1` [Penciclovir] gave a percent growth inhibition of -2.9 ± 7.2%. With `C#C[C@]1(OC(C)=O)CC[C@H]2[C@@H]3CCC4=C[C@@H](OC(C)=O)CC[C@@H]4[C@H]3CC[C@@]21C` [Ethynodiol diacetate] the percent growth inhibition was 8.86 ± 3.1%. `N=C(NCCCCCCNC(=N)NC(=N)Nc1ccc(Cl)cc1)NC(=N)Nc1ccc(Cl)cc1` [Chlorhexidine] gave a percent growth inhibition of 103 ± 3.8%. Work on `O=C1NCCN1c1ncc([N+](=O)[O-])s1` [Niridazole] yielded a percent growth inhibition of 86.8 ± 14%. `Nc1ncn(C2OC(CO)C(O)C2O)c(=O)n1` (stereo not given) [Azacytidine-5] gave a percent growth inhibition of 101 ± 3%. With `CO[C@H]1/C=C/O[C@@]2(C)Oc3c(C)c(O)c4c(O)c(c(/C=N/N5CCN(C)CC5)c(O)c4c3C2=O)NC(=O)/C(C)=C\C=C\[C@H](C)[C@H](O)[C@@H](C)[C@@H](O)[C@@H](C)[C@H](OC(C)=O)[C@@H]1C` [Rifampicin] the percent growth inhibition was 101 ± 2.1%. For `CS(=O)(=O)c1ccc([C@@H](O)[C@@H](CF)NC(=O)C(Cl)Cl)cc1` [Florfenicol], the percent growth inhibition was 88.8 ± 2.8%.

Same assay, conditions: antibiotic (0.125x MIC): gentamicin; 7 µM
For `Oc1c(Cl)cc(Cl)c(Cl)c1Cc1c(O)c(Cl)cc(Cl)c1Cl` [Hexachlorophene], the percent growth inhibition was 21.4 ± 16%. For `CO/N=C(\C(=O)N[C@@H]1C(=O)N2C(C(=O)O)=C(COC(N)=O)CS[C@H]12)c1ccco1` [Cefuroxime sodium salt], the percent growth inhibition was -0.221 ± 4.4%. Work on `NS(=O)(=O)c1cc2c(cc1C(F)(F)F)NC(Cc1ccccc1)NS2(=O)=O` (stereo not given) [Bendroflumethiazide] yielded a percent growth inhibition of -0.966 ± 1.2%. In the case of `COc1cc(NS(=O)(=O)c2ccc(N)cc2)nc(OC)n1` [Sulfadimethoxine], the percent growth inhibition is reported as 1.55 ± 1.5%. Compound `O=C1NCCN1c1ncc([N+](=O)[O-])s1` [Niridazole] has a percent growth inhibition of 30.939 ± 0.024%. Work on `COc1ccc2c(c1)c(CC(=O)OCC(=O)O)c(C)n2C(=O)c1ccc(Cl)cc1` [Acemetacin] yielded a percent growth inhibition of 2.64 ± 1.7%. `C#C[C@]1(O)CC[C@H]2[C@@H]3CCC4=C(CCC(=O)C4)[C@H]3CC[C@@]21C` [Norethynodrel] showed a percent growth inhibition of 4.39 ± 3.6%. In the case of `Cc1cc(/C=C/c2ccc3cc(N(C)C)ccc3[n+]2C)c(C)n1-c1ccccc1` [Pyrvinium pamoate], the percent growth inhibition is reported as 13.6 ± 14%. `NC(=O)N/N=C/c1ccc([N+](=O)[O-])o1` [Nitrofural] gave a percent growth inhibition of 8.48 ± 6.7%. In the case of `N[C@@H]1CCCCN(c2c(F)cc3c(=O)c(C(=O)O)cn(C4CC4)c3c2Cl)C1` [Besifloxacin hydrochloride], the percent growth inhibition is reported as 6.28 ± 5.6%.

Same assay, conditions: antibiotic (0.125x MIC): gentamicin; 20 µM
Compound `N=C(NCCCCCCNC(=N)NC(=N)Nc1ccc(Cl)cc1)NC(=N)Nc1ccc(Cl)cc1` [Chlorhexidine] has a percent growth inhibition of 112 ± 19%. With `O=C1NCCN1c1ncc([N+](=O)[O-])s1` [Niridazole] the percent growth inhibition was 99.9 ± 3.3%. With `CC1=C(/C=C/C(C)=C/C=C/C(C)=C\C(=O)O)C(C)(C)CCC1` [Isotretinoin] the percent growth inhibition was 12.7 ± 20%. `Cc1c(OCC(F)(F)F)ccnc1C[S+]([O-])c1nc2ccccc2[nH]1` (stereo not given) [Lansoprazole] showed a percent growth inhibition of 12.5 ± 18%.

Same assay, conditions: antibiotic (0.125x MIC): meropenem; 7 µM
For `Cc1cc(N)c2ccccc2[n+]1CCCCCCCCCC[n+]1c(C)cc(N)c2ccccc21` [Dequalinium dichloride], the percent growth inhibition was -1.34 ± 1.8%. Compound `O=C1NCCN1c1ncc([N+](=O)[O-])s1` [Niridazole] has a percent growth inhibition of 42.4 ± 9.2%. With `CCC[C@@H]1C[C@@H](C(=O)N[C@@H]([C@H]2O[C@H](SC)[C@H](O)[C@@H](O)[C@H]2O)[C@H](C)Cl)N(C)C1` [Clindamycin hydrochloride] the percent growth inhibition was 13.3 ± 0.73%. `Cc1cc(/C=C/c2ccc3cc(N(C)C)ccc3[n+]2C)c(C)n1-c1ccccc1` [Pyrvinium pamoate] was tested, and the percent growth inhibition was 11.6 ± 17%. `Nc1c2ccccc2nc2ccccc12` [Aminacrine] showed a percent growth inhibition of 13.7 ± 12%. `NC(=O)N/N=C/c1ccc([N+](=O)[O-])o1` [Nitrofural] gave a percent growth inhibition of 4.64 ± 4%. Compound `N[C@@H]1CCCCN(c2c(F)cc3c(=O)c(C(=O)O)cn(C4CC4)c3c2Cl)C1` [Besifloxacin hydrochloride] has a percent growth inhibition of 2.23 ± 6.8%.

Same assay, conditions: antibiotic (0.125x MIC): meropenem; 20 µM
`Cc1cc(N)c2ccccc2[n+]1CCCCCCCCCC[n+]1c(C)cc(N)c2ccccc21` [Dequalinium dichloride] showed a percent growth inhibition of 34.5 ± 0.8%. `N=C(NCCCCCCNC(=N)NC(=N)Nc1ccc(Cl)cc1)NC(=N)Nc1ccc(Cl)cc1` [Chlorhexidine] was tested, and the percent growth inhibition was 99.2 ± 1.6%. In the case of `O=C1NCCN1c1ncc([N+](=O)[O-])s1` [Niridazole], the percent growth inhibition is reported as 85.3 ± 15%. With `CCC[C@@H]1C[C@@H](C(=O)N[C@@H]([C@H]2O[C@H](SC)[C@H](O)[C@@H](O)[C@H]2O)[C@H](C)Cl)N(C)C1` [Clindamycin hydrochloride] the percent growth inhibition was 42.6 ± 12%. `Cc1cc(/C=C/c2ccc3cc(N(C)C)ccc3[n+]2C)c(C)n1-c1ccccc1` [Pyrvinium pamoate] was tested, and the percent growth inhibition was 18 ± 14%. Work on `Nc1c2ccccc2nc2ccccc12` [Aminacrine] yielded a percent growth inhibition of 40.9 ± 17%.
